Rows were chosen to be rich in hits. Some 6.7% of all compounds tested hit in one or more screens of this group.
Autofluor counter: flagged as autofluorescent in microsphere protease counterscreen. compound autofluorescence counterscreen, microsphere flow cytometry; active compounds read high. fluorescence intensity (no concentration beside the values). 360,000 tested, 3.1% active. AID 624483; in the data active = fluorescence intensity above about 16000; inconclusive = no clear call, values can overlap the other calls
Mtb FBA inh: inhibits M. tuberculosis FBA enzyme; 360,000 tested, 2.3% active; inhibition, % at 1 µM; purified M. tuberculosis FBA, fluorescence read-out; P9WQA3; AID 588726; in the data active = inhibition above about 27%;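 note: 0% = vehicle and 100% = reference inhibitor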
Anthrax LF prot: blocks Bacillus anthracis lethal factor protease. P15917. multiplex microsphere protease cleavage assay, LF. inhibition, % at 10 µM. 360,000 tested, 0.12% active; note: plate controls were buffer without enzyme for full effect and enzyme alone for no effect
GDH-TPI counter-1: inhibits GDH-TPI coupling enzymes, artifact for Mtb FBA screen; GDH-TPI coupled enzyme counterscreen, NADH absorbance; inhibition, % at 4.8 µM; 360,000 tested, 1.2% active; AID 588335; in the data active = inhibition above about 30%;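 note: 0% = DMSO wells and 100% = wells lacking the enzyme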
BoNT-A LC inh2: blocks Botulinum neurotoxin A light chain protease; multiplex microsphere protease substrate cleavage, flow cytometry; inhibition, % at 10 µM; 360,000 tested, 0.17% active; note: plate controls were buffer without enzyme for full effect and enzyme alone for no effect
BoNT-F LC inh: blocks Botulinum neurotoxin F light chain protease. AID 588497. 360,000 tested, 0.22% active. Multiplex microsphere protease cleavage assay, flow cytometry. inhibition, % at 10 µM; in the data active = inhibition above about 35%, passing the limit was not always enough; inconclusive = no clear call, values can overlap the other calls; note: plate controls were buffer without enzyme for full effect and enzyme alone for no effect
Mtb FBA inh conf: Mtb FBA inhibition, confirmed; 5,600 tested, 78% active; shares compounds with Mtb FBA inh; inhibition, % at 1 µM; purified M. tuberculosis FBA, fluorescence read-out; in the data active = inhibition above about 27%;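 note: 0% = vehicle wells and 100% = reference inhibitor wells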
GDH-TPI counter-2: inhibits GDH-TPI coupling enzymes, flagging Mtb FBA hits | 5,600 tested, 81% active | shares compounds with Mtb FBA inh | GDH-TPI coupled enzyme counterscreen, fluorescence | inhibition, % at 1 µM; in the data active = inhibition above about 10%
GDH-TPI DR: counter-screen for M. tuberculosis FBA inhibitors: GDH-TPI dose response; shares compounds with Mtb FBA inh; GDH-TPI coupled enzyme assay, fluorescence, artifact counterscreen; IC50, µM; 170 tested, 79% active; call rule not given here
* hit, by the source's call; ? = inconclusive; / = not tested or not shown; + = active, no number. Cut-off read from the data, not from the text of the source, unless noted: active = inhibition above about 30%; inconclusive = no clear call, values can overlap the other calls; inactive = below that.

SMILES	Autofluor counter	Mtb FBA inh	Anthrax LF prot	GDH-TPI counter-1	BoNT-A LC inh2	BoNT-F LC inh	Mtb FBA inh conf	GDH-TPI counter-2	others
Cn1nc(-c2ccc(Cl)cc2)c2cc(C(=O)NCCN3CCOCC3)sc21	5497	33.7*	1.2	1.4	0.2	2.4	40.6*	26.3*
N=c1c(S(=O)(=O)c2ccccc2)cc2c(=O)n3ccccc3nc2n1CCCN1CCOCC1	3900	51.9*	-7.7	9.6	0.6	0.2	48.1*	38.2*
CCOc1ccc2ncc(S(=O)(=O)c3ccccc3)c(N3CCN(c4ccccc4)CC3)c2c1	6223	2.1	-8.8	-8.0	-0.1	-4.0	/	/
CCC(=O)N=c1sc2cc([N+](=O)[O-])ccc2n1CCOC	2349	-5.2	0.2	5.5	-0.6	2.9	/	/
CCOC(=O)CNc1c(-c2ccccc2)nc2ccc(Cl)cn12	3693	2.4	2.5	4.4	0.4	-5.5	/	/
CNc1ncnc2sc(-c3ccccc3)cc12	5100	45.6*	-0.4	12.0	-0.5	-4.9	52.0*	35.7*
COc1ccccc1Oc1c(C)oc2cc(OC(=O)c3ccco3)ccc2c1=O	10262	54.8*	-1.7	13.9	-0.6	0.7	118.5*	111.1*
C[C@H]1CN([C@@H](C)CO)C(=O)CCCn2cc(nn2)CO[C@@H]1CN(C)C(=O)Cc1ccccc1	3535	1.6	1.2	-5.2	0.0	-5.4	/	/
Nc1nccnc1C(=O)OCc1nc2sc3c(c2c(=O)[nH]1)CCCC3	6862	40.3*	0.7	9.1	2.0	-0.5	+	+
CC(=O)Nc1ccn(-c2ccccc2)n1	7922	1.3	-5.1	-6.8	-0.1	-10.9	/	/
COc1ccccc1COC(=O)N/C=C/c1ccco1	3976	42.9*	-1.8	-1.6	-1.1	-5.2	163.2*	120.9*
Cc1cc(C)n(/N=C/c2cc(Cl)cc(Cl)c2O)c(=O)c1	4502	4.4	-12.3	0.0	0.0	-7.6	/	/
O=C(COC(=O)c1ccccc1O)NC(c1ccccc1)c1ccccc1	3484	-1.3	1.6	10.8	0.7	3.3	/	/
CCOC(=O)c1cc(-c2ccc(OC(F)F)cc2)nc2c1c(=O)[nH]c(=O)n2C	2428	50.0*	-5.9	9.6	-1.1	-9.8	159.1*	130.0*
CCO[C@H]1c2c(ccc3ccc(=O)oc23)OC(C)(C)[C@H]1O	3973	34.7*	3.7	9.5	0.1	2.6	+	+
c1csc(-c2nc3ccccc3s2)c1	4627	39.4*	-3.7	7.3	-0.5	-14.3	-1.4	-3.4
COc1ccc(-c2oc3ncnc(N)c3c2-c2ccccc2)cc1	21630*	27.4*	1.2	5.3	3.4	4.0	4.8	-1.5
CC1(C)Oc2ccc3ccc(=O)oc3c2[C@@H](O)[C@H]1O	2974	69.0*	0.0	17.0	-0.5	5.9	63.8*	65.6*
Cc1ccc(Cn2cccc(-c3nc4ccccc4s3)c2=O)cc1	4380	54.5*	-2.6	18.3	3.0	4.1	114.6*	107.0*
O=C(CC[C@H]1O[C@@H](n2ccc(=O)[nH]c2=O)[C@H](O)[C@@H]1O)N1CCN(c2ccccn2)CC1	4519	5.2	-5.4	/	-1.6	-4.6	/	/
COc1ccccc1C(=O)N=Nc1c(O)[nH]c2ccc([N+](=O)[O-])cc12	2440	-1.2	-0.4	18.1	0.0	-1.8	/	/
O=C(O)Cc1sc(NCc2ccco2)nc1-c1ccccc1	5988	0.4	-10.8	14.6	1.1	-4.6	/	/
COc1ccc(-c2[nH]ncc2C2N=C(N)Nc3nc4ccccc4n32)cc1 (stereo unspecified)	4571	33.9*	-3.5	-0.6	-0.3	-10.4	70.0*	51.9*
CC1=CCC(C(=O)O)(C(=O)N/N=C/c2cccs2)C(c2ccc(F)cc2)C1 (stereo unspecified)	8017	1.3	1.6	25.0	0.9	5.3	/	/
COc1ccccc1CO/N=C/c1cccn1-c1nccc(N(C)C)c1C#N	2854	1.2	-1.2	11.1	-0.3	4.2	/	/
SMILES	Autofluor counter	Mtb FBA inh	Anthrax LF prot	GDH-TPI counter-1	BoNT-A LC inh2	BoNT-F LC inh	Mtb FBA inh conf	GDH-TPI counter-2	others
Cc1oc2cc(O)ccc2c(=O)c1-c1cnn(-c2ccccc2)c1	2708	40.7*	-2.2	14.3	-0.1	3.0	+	+
CC(Oc1ccc(C(C)(C)C)cc1)C(=O)NC1CC(C)(C)NC(C)(C)C1 (stereo unspecified)	4105	1.5	-7.1	1.7	-0.4	-3.3	/	/
Cn1nc(/C=C/c2ccccc2)ccc1=O	4382	30.9*	-4.8	0.0	-0.3	0.9	63.5*	56.2*
CCN(C(=S)Nc1cc(S(=O)(=O)N2CCOCC2)ccc1Cl)c1cccc2ccccc12	2102	48.2*	-1.7	-1.1	0.5	0.6	82.1*	56.2*
Cc1cc(C(=O)COC(=O)Cc2c(F)cccc2Cl)c(C)n1C	3785	1.2	2.4	8.8	-0.2	2.9	/	/
O=C(CNc1ccc(F)cc1)c1ccccc1	2437	3.6	-0.9	-0.8	0.2	-1.0	/	/
CCn1c(SC(=O)NC2CCCCC2)nnc1-c1cccs1	16821*	45.5*	-3.0	15.9	-0.7	-1.4	-2.4	-0.4
CCCCNc1c(-c2ccc(OC)c(Sc3ccc(OC)cc3)c2)nc2cnccn12	3548	20.4	0.2	5.3	0.0	-8.0	/	/
Cc1ccc(NC(=O)C2=CC=CN3CCS(=O)(=O)N=C23)cc1	?	1.7	10.0	8.1	-2.6	-6.9	/	/
CCCCC(C(=O)O)C(C)CC(=O)Nc1nccs1 (stereo unspecified)	3274	0.3	4.1	3.7	0.4	-1.2	/	/
Cn1c(=O)c2ncn(CC(=O)NCCOc3ccccc3)c2n(C)c1=O	10311	-1.7	-4.5	-2.4	-0.8	3.4	/	/
O=C(c1csc2c1CCCC2)N1CCN(c2ccccc2)CC1	?	2.6	-7.7	4.1	-0.9	-29.9	/	/
Nc1nc(N)c2cc(Sc3ccc(Cl)cc3)ccc2n1	3925	67.7*	-8.4	9.3	-0.3	-2.4	63.7*	59.0*
COP(=O)(OC)c1nc(-c2ccccc2)oc1N1CCOCC1	2113	88.8*	1.5	-3.3	0.3	-3.4	82.9*	55.5*
CCc1cc(=O)oc2c(C)c(OCC(=O)NC3CC(C)(C)NC(C)(C)C3)ccc12	5716	37.5*	1.9	18.4	0.1	5.4	139.2*	124.0*
COC(=O)C1=C(C(=O)OC)[C@@H]2N(Cc3ccccc3)c3ccccc3[C@@]23C[C@@H](C(=O)OC)N(C(=O)NC2CCCCC2)C3=N1	3916	1.6	-4.3	3.9	-0.4	-0.8	/	/
COCCn1c(/C=C/c2ccccc2)nc2ccccc21	4517	53.1*	6.2	29.6	-1.6	-4.8	6.7	-2.6
COc1cccc(CN2CCC(C(=O)N3CCN(c4ccccc4F)CC3)CC2)c1	2414	2.1	-0.4	0.8	0.4	6.2	/	/
CCOc1ccc(S(=O)(=O)N(CC(=O)N/N=C/c2ccc(-c3ccc([N+](=O)[O-])cc3)o2)c2ccccc2)cc1	2614	1.1	27.4	4.2	22.6	28.1	/	/

Assay outcomes (PubChem)
